# In the library only some 1.3% were active in any assay of this set; here they are far more common.
# Fam108B inh: Fam108B inhibition, counter-screen for RBBP9 inhibitors. AID 1947. actives 0.33% (n = 300,000). inhibition, % at 9.51 µM. recombinant Fam108B, FP-Rh probe fluorescence polarization;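 active = inhibition above the screen mean inhibition plus 3 SD, computed separately per campaign, cut at about 18% in these data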;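 also: inhibitors lower polarization as less probe binds the enzyme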
# PREPL inh: inhibitors of human prolyl oligopeptidase-like enzyme PREPL | actives 0.68% (n = 320,000) | recombinant PREPL, fluorescence polarization activity-based probe | AID 2751 | inhibition, % at 5.96 µM | Q4J6C6; in the data active = inhibition above about 43%;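 also: 0% = enzyme with DMSO and 100% = wells lacking enzyme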
# LYPLA2 inh: blocks human lysophospholipase 2, a PME1 counter-screen. inhibition, % at 5.9 µM. actives 0.38% (n = 320,000). O95372. recombinant LYPLA2, FP-Rh probe fluorescence polarization;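 active = inhibition above the screen-wide mean plus 3 SD, limit set per campaign, cut at about 26% in these data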;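 also: 0% = LYPLA2 with DMSO and 100% = wells lacking LYPLA2 enzyme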
# Target sequence (O95372 whole entry, looked up): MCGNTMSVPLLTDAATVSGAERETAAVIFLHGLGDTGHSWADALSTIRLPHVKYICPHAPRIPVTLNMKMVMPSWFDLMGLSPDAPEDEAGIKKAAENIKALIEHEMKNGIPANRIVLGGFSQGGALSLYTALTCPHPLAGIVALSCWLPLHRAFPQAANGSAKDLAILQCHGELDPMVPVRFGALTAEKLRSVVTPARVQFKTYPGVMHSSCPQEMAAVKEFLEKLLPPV
# PME-1 primary: blocks human protein phosphatase methylesterase 1. inhibition, % at 5.9 µM. AID 2130. recombinant PME-1, FP-Rh probe fluorescence polarization. actives 0.53% (n = 320,000);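 active = inhibition above the campaign mean of all compounds plus 3 SD, cut at about 26% in these data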;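 also: competitive labeling of PME-1 active site by serine hydrolase directed probe; 0% = PME-1 with DMSO and 100% = wells lacking PME-1 enzyme; inhibitors block probe labeling so polarization falls and inhibition rises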
# Target sequence (Q9Y570 whole entry, looked up): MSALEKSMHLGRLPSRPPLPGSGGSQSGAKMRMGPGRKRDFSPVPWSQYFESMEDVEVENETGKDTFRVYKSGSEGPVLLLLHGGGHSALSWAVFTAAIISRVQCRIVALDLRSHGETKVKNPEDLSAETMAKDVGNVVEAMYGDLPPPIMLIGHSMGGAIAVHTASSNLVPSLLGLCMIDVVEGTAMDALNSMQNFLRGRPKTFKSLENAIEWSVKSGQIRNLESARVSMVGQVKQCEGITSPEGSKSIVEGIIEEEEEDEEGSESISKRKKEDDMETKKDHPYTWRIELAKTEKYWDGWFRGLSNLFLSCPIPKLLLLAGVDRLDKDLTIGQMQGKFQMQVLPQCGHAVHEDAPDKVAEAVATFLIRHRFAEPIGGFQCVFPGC
# LYPLA1 inh: counter-screen for PME1 inhibitors: inhibitors of human LYPLA1 | recombinant LYPLA1, FP-Rh probe fluorescence polarization | inhibition, % at 5.9 µM | actives 0.16% (n = 320,000) | AID 2174;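 active = inhibition above the mean of all tested compounds plus 3 SD, set per campaign, cut at about 14% in these data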;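 also: inhibitors block serine hydrolase probe labeling of LYPLA1 so polarization falls; 0% = enzyme with DMSO and 100% = wells lacking LYPLA1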
# * = called active by the depositor; . = no result given.
SMILES,Fam108B inh,PREPL inh,LYPLA2 inh,PME-1 primary,LYPLA1 inh
COc1ccc2ccc3c(c2c1)N=C[C@]1(O3)N(C)c2ccccc2C1(C)C,-0.7,6.5,-9.4,44.6*,-6.5
CCN(c1ccccc1)S(=O)(=O)c1ccc(OC)c(NC(=O)Cc2ccc(F)cc2)c1,.,1.0,-12.0,0.2,-10.5
Cc1ccc(-c2c(C(=O)N/N=C/c3c[nH]c4ccccc34)nnn2-c2nonc2N)cc1,7.6,19.9,6.6,26.7*,-7.8
C#CCOCCOCCOCCNc1nc(N2CCN(C(=O)[C@H](Cc3cc4ccccc4[nH]3)n3cc([C@@H](N)C(C)CC)nn3)CC2)nc(N2CCN(C(=O)[C@H](Cc3cc4ccccc4[nH]3)n3cc([C@@H](N)CC(C)C)nn3)CC2)n1 (stereo partly drawn),3.2,68.9*,-7.5,-0.2,-4.6
O=C(O)c1ccc(N=Nc2c(O)[nH]c3cc(Cl)ccc23)cc1,1.9,-1.7,2.4,52.9*,5.7
CCN(CC)c1ccc(C2Nc3cccc4cccc(c34)N2)cc1,9.2,-1.2,-4.0,10.3,-5.0
COc1ccc(/C=C2\Sc3ccc(C(=O)N4CCN(Cc5ccccc5)CC4)cc3N(C)C2=O)cc1OC,-2.2,30.8,5.6,41.6*,-1.9
CC(C)OC(=O)CSc1nc(N2CCOCC2)c2c(c1C#N)CC(C)(C)OC2,1.9,-0.3,2.0,-2.2,-1.9
Cc1ccc(CNC(=O)/C(C#N)=C\c2ccc(N(C)C)cc2)cc1,7.8,27.5,6.9,26.8*,-1.6
CC(C)N1CCc2c(sc(N)c2C#N)C1,-6.8,50.3*,-7.1,-11.3,-5.6
CC(NCc1ccc(S(N)(=O)=O)cc1)C(=O)N1c2ccccc2CC1C (stereo not drawn),2.3,1.9,0.1,-1.3,6.0
CC(=O)NC(c1cccs1)c1cc([N+](=O)[O-])c2cccnc2c1O (stereo not drawn),-0.9,24.8,-3.8,34.0*,-3.1
CN(/N=C\c1ccc(O)c(O)c1)c1nc(-c2ccccc2)cc(-c2ccccc2)n1,21.4*,10.6,-7.2,21.9,-14.5
Cc1cc(C(=O)N/N=C/c2cccnc2)cs1,2.4,2.4,-11.8,-4.7,-3.5
O=C(COc1ccccc1)Nc1ccc(N2CCCCC2)cc1,0.9,21.2,6.2,0.2,4.8
CCOC(=O)c1sc(NC(=O)Nc2cccc(Cl)c2)cc1C,24.9*,18.9,-13.4,13.2,-18.9
Cc1ccc(-n2c(C)cc(/C=c3/sc4nc5ccccc5n4c3=O)c2C)cc1,-4.7,10.3,3.3,-27.1,-4.1
COc1ccc(-c2csc(NC(=O)c3ccccc3NS(=O)(=O)c3ccc(F)c(F)c3)n2)cc1,17.9,14.1,12.4,31.2*,4.0
O=C1C(=Cc2ccc(Br)o2)C(=O)c2ccccc21,55.2*,-2.7,1.5,-6.8,-6.6
O=C(CN1CCCc2ccccc21)Nc1cc(S(=O)(=O)N2CCCC2)ccc1Cl,.,12.5,-1.4,72.9*,-0.7
Cc1cccc2cc(C#N)c(SCC(=O)Nc3ccccc3N3CCOCC3)nc12,-15.8,22.6,-10.2,-2.1,-2.4
O=C(COC(=O)CN1C(=O)C2CCCCC2C1=O)NNC(=O)c1ccc(Cl)cc1 (stereo not drawn),1.0,-7.4,1.0,0.5,-0.5
O=C(O)C1CCCCC1C(=O)NCc1ccc(Cl)c(Cl)c1 (stereo not drawn),2.2,-1.8,-1.2,-6.5,-4.9
C#CCOCCOCCOCCNc1nc(N2CCN(C(=O)CCCCCCCCCCNC(=O)[C@@H](CCC(=O)O)n3cc(CCCCCN)nn3)CC2)nc(N2CCN(C(=O)CCCCCCCCCCNC(=O)[C@H]([C@@H](C)CC)n3cc(CCCCCN)nn3)CC2)n1,-1.4,30.5,18.0,-2.3,3.2
Nc1ccccc1Nc1nc2ccccc2[nH]1,3.5,-9.4,4.6,1.9,2.0
SMILES,Fam108B inh,PREPL inh,LYPLA2 inh,PME-1 primary,LYPLA1 inh
COc1ccc(-n2c(SCC(=O)NC3CC3)nc3ccccc3c2=O)cc1OC,.,2.4,-5.3,-0.5,-1.2
COc1cc(F)cc(-c2ccc3c(c2)c(C#Cc2ccsc2)c(-c2cc(OC)cc(OC)c2)n3C)c1,.,11.1,.,.,.
CCC[C@@H]1C[C@@]1(CCC)[C@@H](NP(=O)(c1ccccc1)c1ccccc1)c1ccc(C(=O)OC)cc1,-9.2,-3.2,-11.3,0.4,-5.8
COc1cccc(-c2nc(CS(=O)CC(=O)NC3CCCCC3)c(C)o2)c1 (stereo not drawn),-2.0,4.2,-3.5,3.1,1.0
Cc1[nH]n(-c2ccccc2)c(=O)c1N=Nc1ccc2c(c1)OCCO2,-0.8,5.2,2.0,4.3,1.8
Cc1cc(S(=O)(=O)NC2CC(C)(C)NC(C)(C)C2)c(Cl)cc1Cl,6.4,-5.6,4.4,-7.4,1.1
Cc1[nH]c2ccccc2c1/C=N/NC(=O)c1cc(-c2ccncc2)nc2ccccc12,16.1,6.2,-0.6,26.5*,-12.3
COc1ccc(OC)c(NC(=O)Nc2nnc(N3CCC(C)CC3)s2)c1,1.9,18.9,-11.3,29.2*,-3.6
O=C(Nc1ccc2nc(-c3ccco3)c(-c3ccco3)nc2c1)N1CCCCCC1,40.4*,75.0*,-3.9,6.7,-15.3
COc1cccc(-c2nc(NC(C)C)c3ccccc3n2)c1O,11.0,21.0,6.3,26.1*,-5.3
CCN(CC)c1ccc(NC(=O)CN2CCN(S(=O)(=O)c3cc(Cl)ccc3OC)CC2)cc1,2.9,71.5*,10.7,2.9,-0.5
Nc1ccc(N2CCN(CCCCN3C(=O)C4CCCN4C3=O)CC2)cc1 (stereo not drawn),-1.4,23.0,28.9*,8.7,6.6
O=C(N/N=C/c1c[nH]c2ccccc12)c1sc2ccccc2c1Cl,14.0,36.4,0.4,32.5*,-7.6
S=c1[nH]c(-c2ccccc2)cn1/N=C/c1cccc2ccccc12,16.9,23.0,-0.6,28.3*,-8.4
O=c1c2[nH]c3ccccc3c2ncn1CCC1=CCCCC1,0.8,8.4,5.9,1.1,2.1
Cc1ccc(N2CC(C(=O)NCCS(=O)(=O)N3CCN(c4ccccc4)CC3)CC2=O)cc1C (stereo not drawn),-1.0,-5.0,5.6,0.6,3.8
COc1ccc(/C(C)=C2/SC(=S)N(CCC(=O)O)C2=O)cc1,-1.3,8.6,1.2,26.7*,-1.9
CCC(C)(C)n1nnnc1C(c1cccnc1)N1CCN(c2cccc(C(F)(F)F)c2)CC1 (stereo not drawn),5.8,2.0,4.6,-3.7,0.5
c1ccc(OCCN2CCN(C(c3ccccc3)c3ccccc3)CC2)cc1,0.9,10.4,5.7,14.3,-0.2
COCCn1nnnc1C(c1cccs1)N1CCN(c2cc(C)ccc2C)CC1 (stereo not drawn),0.7,-6.8,-4.3,-5.8,2.1
O=[N+]([O-])c1ccc(C2Nc3cccc4cccc(c34)N2)cc1,13.4,10.9,-8.5,28.8*,-6.5
CCOC(=O)[C@H]1[C@H]2COc3ccc(C)cc3[C@@H]2N2C(=O)[C@@H](C)NC(=O)[C@@]12C,.,5.1,2.5,4.1,-1.0
COc1cc2cc(C(=O)N/N=C/c3ccc(F)cc3)[nH]c2cc1OC,5.8,27.8,-1.5,-13.5,-4.2
Cn1c(=O)c2c(nc(CN3CCN(C(c4ccccc4)c4ccccc4)CC3)n2CCCO)n(C)c1=O,-3.5,6.5,-1.9,29.9*,-2.0
O=C(CSc1ccc([N+](=O)[O-])cn1)Nc1ccc2[nH]c(=O)[nH]c2c1,-1.7,9.9,4.8,2.6,-0.3
NS(=O)(=O)c1ccc(CCNCC(=O)NCc2ccccc2Cl)cc1,-5.5,11.6,-3.2,12.5,0.2
O=[N+]([O-])c1ccccc1NC(=S)N/N=C/c1ccc(O)c(O)c1,12.4,14.6,-9.8,27.5*,-15.1
